The values that follow come from PubChem BioAssay (Tox21).

Each structure is given as a SMILES string. Records with an inconclusive call do not appear. Unmarked numbers belong to inactive results. Calls come from the whole dose curve; as a rule, active = well fitted cell-killing curve with a large enough effect in the repeat runs; inconclusive = weak or mixed curves, or effect the other way; inactive = no such curve, though single readings can be large or run the other way.
% is set by controls: 0 for no effect and ±100 for the full control effect.

The experiment is described as follows: qHTS assay to identify small molecule antagonists of the glucocorticoid receptor (GR) signaling pathway - cell viability counter screen (AID 720693). Note: nearly all actives have a fitted effect of over 55% in size. The conditions noted are these: GR-bla HeLa viability, CellTiter-Glo luminescence, 18 h, with 5 nM dexamethasone present; series mostly up to 58.5 µM; viability change, negative = cytotoxic: at the top concentration. An excerpt:
National Center for Advancing Translational Sciences [NCATS]
NIH Chemical Genomics Center [NCGC]
U.S. Environmental Protection Agency [EPA]
National Institutes of Environmental Health Sciences [NIEHS]
National Toxicology Program [NTP]
U.S. Food and Drug Administration [FDA]
The Glucocorticoid receptor (GR) is one of the members of the nuclear receptor family of ligand-dependent transcription factors. GR plays a critical role in carbohydrate, protein and lipid metabolisms and programmed cell death. CellSensor GR-bla HeLa cell line (Invitrogen) contains a beta-lactamase reporter gene under the control of the glucocorticoid response element stably integrated into HeLa cells, a cervical cancer cell line that expresses glucocorticoid receptor. The activation of the reporter gene under culture conditions can be detected by fluorescence intensity. This cell line has been used to screen the Tox21 10K compound library and to identify the compounds that inhibit the GR signaling. The cytotoxicity of the Tox21 compound library against the GR-bla HeLa cell line was tested in parallel by measuring the cell viability using CellTiter-Glo assay in the same wells.
Tox21 Assay Protocol Summary:
The GR-bla HeLa cells were dispensed at 1500 cells/5 ul/well in 1536-well black wall/clear bottom plates using a Multidrop Combi (ThermoFisher Scientific, Waltham, MA) dispenser. After the assay plates were incubated at a 37 C/5% CO2 incubator for 4 hours, 23 nL of compounds dissolved in DMSO, positive controls or DMSO only was transferred to the assay plate by a pintool station (Kalypsys, San Diego, CA), followed by addition of 1 uL of dexamethasone (5 nM, final concentration in the well). The plates were incubated at 37 C for 18 hours. After 1 uL of LiveBLAzerTM B/G FRET substrate was added using a Flying Reagent Dispenser (Aurora Discovery, San Diego, CA), the plates were incubated at room temperature (RT) for 2 hours, and fluorescence intensity was measured by an Envision plate reader (PerkinElmer, Shelton, CT). After measurement of bla assay, 3 ul CellTiter-Glo (Promega, Madison, WI) was added to measure the cytotoxicity and the plates were then incubated at RT for 30 min. The luminescence was measured using a ViewLux (Perkin Elmer) plate reader.
For orientation: Quantitative high-throughput screening tests each substance at several concentrations.
Regarding `CCn1cc(C(=O)O)c(=O)c2cc(F)c(N3CCN(C)CC3)cc21`, the “viability change, negative = cytotoxic” value is -1.39%.
`CCC(=O)/C=C/c1ccc(OC)cc1`: the “viability change, negative = cytotoxic” value is 8.03%.
For the compound `C=CCOc1nc(OCC=C)nc(OCC=C)n1`, the “viability change, negative = cytotoxic” value was -3.33%.
In the case of `OCCCCCCO`, the “viability change, negative = cytotoxic” value is 14.8% [at 78.9 µM].
The figure for `CC(C)(C)C(=O)/C=C/c1ccc(Cl)cc1` is 14.5%; for `NCCNC(=O)c1ccc(Cl)cn1` it is 4.64%; for `CC1(C)SC(C)(C)SC(C)(C)S1` it is 13.7%.
For `CN1[C@@H]2CC[C@H]1CC(NC(=O)n1c(=O)[nH]c3ccccc31)C2` (stereo not given in full), the “viability change, negative = cytotoxic” value is 5.79%.
On to `C=C(C)C(=O)NCCCN(C)C`, for which the “viability change, negative = cytotoxic” value is 4.54%.
Consider `CCCCCCCCCCCCCCCCCCOCC(O)CO` (stereo not given), for which the “viability change, negative = cytotoxic” value is 0.302%.
As to `CCCCCCC(CCCCCCCCCCC(=O)OCC(COC(C)=O)OC(C)=O)OC(C)=O` (stereo not given), the “viability change, negative = cytotoxic” value is -0.658%.
With `COC(=O)c1ccc(C(=O)OC)c(C(=O)OC)c1`, the “viability change, negative = cytotoxic” value was -8.81%.
For `C=CC(=O)OCCCCCC`, the “viability change, negative = cytotoxic” value was -9.05%.
For the compound `CN(C)N=Nc1ccccc1`, the “viability change, negative = cytotoxic” value is 2.5%.
With `O=Cc1ccccc1[N+](=O)[O-]`, the “viability change, negative = cytotoxic” value was 5.57%.
Turning to `OCc1ccccn1`, the “viability change, negative = cytotoxic” value was -10.8%.
On to `CC/C=C\C#N`, for which the “viability change, negative = cytotoxic” value is -11.4%.
As for `NC(=S)Nc1cccc2ccccc12`, the viability change, negative = cytotoxic was -9.87% [at 7.04 µM].
Take `CC(=O)N[C@@H](CCC(N)=O)C(=O)O`: the “viability change, negative = cytotoxic” value was -0.731%.
To `COC[C@H](c1ccc(C(F)(F)F)cc1)N1CCN(C2(C)CCN(C(=O)c3c(C)ncnc3C)CC2)C[C@H]1C` belongs 3.7%; to `O=C(O)C(O)[C@H](O)[C@@H](O)[C@H](O)[C@H](O)CO` (stereo not given in full), -1.75% [at 78.9 µM]; to `Oc1ccc2c(c1)OC[C@@H](N1CCC(O)(c3ccc(F)cc3)CC1)[C@H]2O`, 12.7%.
The figure for `CCCC=O` is 10.1%.
With `CC(C)CCCC(C)CCCC(C)CCCCC(C)CCCC(C)CCCC(C)C` (stereo not given), the “viability change, negative = cytotoxic” value was 8.87%.
With `C=C(C)[C@H]1CC=C(C)CC1`, the “viability change, negative = cytotoxic” value was 3.68%.
To `C=CCSCC1Nc2cc(Cl)c(S(N)(=O)=O)cc2S(=O)(=O)N1` (stereo not given) belongs -0.283%; to `NC(=O)c1ncn([C@@H]2O[C@H](CO)[C@@H](O)[C@H]2O)c1N`, 7.47%; to `CN(C)C(=O)Nc1ccccc1`, -6.47%.
`CO[Si](OC)(OC)OC`: the “viability change, negative = cytotoxic” value is -11.7%.
To `CCCCCCCCCCC1CO1` (stereo not given) belongs 1.8%; to `CCc1cc(S(=O)(=O)O)c2cc(C(C)C)cccc1-2`, -1.58%.
Regarding `NC(=O)CCCCC1CCSS1` (stereo not given), the “viability change, negative = cytotoxic” value is 6.29%.
Regarding `COc1cc(O)cc(O)c1`, the “viability change, negative = cytotoxic” value is 1.37%.
For the compound `NC(=O)c1c(Cl)cccc1Cl`, the “viability change, negative = cytotoxic” value is 4.72%.
For the compound `Oc1cc(O)c2c(c1)O[C@H](c1ccc(O)c(O)c1)[C@H](O)C2`, the “viability change, negative = cytotoxic” value is 2.77%.
On to `CCC(C)OC(=O)N1CCCCC1CCO` (stereo not given), for which the “viability change, negative = cytotoxic” value is -5.31%.
As to `COC(=O)CCCC(=O)O`, the “viability change, negative = cytotoxic” value was 16.8%.
Turning to `COC(=O)C1=C(C)NC(C)=C(C(=O)OCC(C)=O)C1c1ccccc1[N+](=O)[O-]` (stereo not given), the “viability change, negative = cytotoxic” value is -12.1%.
For `C=C[Si](OC)(OC)OC`, the “viability change, negative = cytotoxic” value is -0.289%.
For the compound `CCC(C)(C)C1CCC(OC)CC1` (stereo not given), the “viability change, negative = cytotoxic” value is -15.8%.
